This is a sample that favours compounds with a hit; in the whole collection about 2.4% have one here.
D2 ag-1: agonists of human D2 dopamine receptor (beta-arrestin). P14416. 360,000 compounds, 0.084% hits. DiscoveRx PathHunter D2 beta-arrestin, luminescence, 90 min; 100% = 57 uM dopamine signal. activation, % (no concentration beside the values); in the data active = activation above about 40%; inconclusive = between about 15% and that limit
Target sequence (P14416 whole entry, looked up): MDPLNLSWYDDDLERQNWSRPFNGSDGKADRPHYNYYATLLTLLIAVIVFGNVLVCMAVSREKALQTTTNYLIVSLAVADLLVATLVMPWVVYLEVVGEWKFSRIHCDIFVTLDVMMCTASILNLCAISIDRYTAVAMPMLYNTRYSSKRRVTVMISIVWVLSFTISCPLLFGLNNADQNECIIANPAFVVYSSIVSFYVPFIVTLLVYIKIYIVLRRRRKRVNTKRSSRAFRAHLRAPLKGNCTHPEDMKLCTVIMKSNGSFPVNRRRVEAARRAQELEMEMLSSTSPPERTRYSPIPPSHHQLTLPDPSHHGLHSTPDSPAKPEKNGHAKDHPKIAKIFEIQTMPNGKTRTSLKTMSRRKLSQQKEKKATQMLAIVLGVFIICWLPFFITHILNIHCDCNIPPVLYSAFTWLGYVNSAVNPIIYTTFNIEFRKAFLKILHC
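DiscoveRx PathHunter D2 beta-arrestin cells (2,100/well) attached overnight, then compound-stimulated 90 min at 37 C in HBSS/10 mM HEPES/0.1% Tween-20 buffer; beta-galactosidase complementation read by luminescence after 1 h at ambient temperature. Dopamine 57 uM final (EC100) as control.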
D2 antagonist: antagonizes the human D2 dopamine receptor. HEK293 TREx D2 cells, calcium flux, dopamine EC80. 340,000 compounds, 2% hits. AID 485344. inhibition, % at 10 µM; in the data active = inhibition above about 30%; inactive = below that, where a call was filed
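Calcium flux kinetic readout in an inducible HEK293 TREx D2 line plated overnight at 30 C. After 180 s compound exposure, an EC80 dopamine challenge follows with another 180 s kinetic read to detect antagonism.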
D2 PAM-1: human D2 receptor positive allosteric modulation. 360,000 compounds, 0.23% hits. DiscoveRx D2 beta-arrestin cells, luminescence, 90 min; 100% = 57 uM dopamine signal. potentiation, % (no concentration beside the values). P14416; in the data active = potentiation above about 50%; inconclusive = mostly about 30% to 49%
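PathHunter beta-arrestin assay in DiscoveRx D2 cells. Compounds were added with an EC20 of dopamine (50 nM final) for 90 min at 37 deg C. Luminescence was read 1 h after detection reagent, with 57 uM dopamine as the EC100 control.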
D2 PAM-2: positive allosteric modulators of human D2 dopamine receptor; HEK293 T-REx D2, calcium flux, EC20 dopamine potentiation; potentiation, % at 10 µM; 340,000 compounds, 0.34% hits; AID 485347;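 active = potentiation over 3 SD above the plate norm, cut at about 30% in these data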
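Using a no-wash calcium dye in inducible, force-coupled HEK293 Trex cells expressing D2, we tracked fluorescence each second for 180 s after compound, then for 180 s after EC20 dopamine to detect augmented signalling.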
D2 ag-2: agonists of human D2 dopamine receptor. HEK293 T-REx D2 cells, calcium flux agonist mode. 340,000 compounds, 0.53% hits. AID 485358. activation, % at 2 µM. P14416;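 active = activation over 3 SD above normal in the single-dose calcium agonist read, cut at about 30% in these data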
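Tetracycline-induced HEK293 T-REx cells with force-coupled D2 receptor, plated overnight at 30 C, loaded with no-wash calcium dye. After a 10 s baseline, compound was pin-added and calcium flux read kinetically for 180 s; calcium rises flagged agonists.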
Numbers stand for hits; 0 = inactive; ? = inconclusive; - = no result shown.

SMILES | D2 ag-1 | D2 antagonist | D2 PAM-1 | D2 PAM-2 | D2 ag-2
O[Si](CCCN1CCCCC1)(c1ccc(F)cc1)C1CCCCC1 (stereo unspecified) | 0 | 124.3 | 0 | 0 | 0
CCOC(=O)Cn1c(C)c(Br)c(=O)c2cccc(C)c21 | 0 | 31.2 | 0 | 0 | 0
CN(C)CCN(Cc1ccc(Cl)cc1)c1ccccn1 | 0 | 59 | 0 | 0 | 0
Cc1sc2ncnc(N3CCC(C(=O)NNC(=O)COc4ccc(Cl)cc4)CC3)c2c1C | 0 | - | 0 | - | -
COC(=O)c1cc(OC)c(OC)cc1NC(=O)c1ccco1 | 0 | 0 | 0 | 0 | 0
O=C(CSc1nc(-c2cccs2)nc2cc(=O)[nH]n12)Nc1ccccc1Cl | - | - | - | 0 | 0
COc1cccc(Cn2c(SCC(=O)N(C)c3ccccc3)nc3ccccc32)c1 | - | - | - | 0 | 0
COc1ccccc1NS(=O)(=O)c1ccc(C)c(C(=O)NC2CCN(Cc3ccccc3)CC2)c1 | 0 | 76.6 | 0 | 0 | 0
Cc1ccc(S(=O)(=O)N(C)C)cc1NC(=O)CSc1nc2ccccc2[nH]1 | 0 | 30.8 | 0 | 0 | 0
NC(N)=N/N=C/c1ccc(OS(=O)(=O)c2ccccc2)cc1 | 0 | 30 | 0 | 0 | 0
COc1cc2c(cc1OC)CN(CC(=O)NC(=O)NCc1ccccc1)CC2 | 0 | 0 | 0 | 0 | 0
CC1CCCCN1Cc1c(C#N)c2ccccc2n1C (stereo unspecified) | 0 | 40.2 | 0 | 0 | 0
COc1cccc(OCC(O)CNC2CCCC2)c1 (stereo unspecified) | 0 | 0 | 0 | 0 | 0
CCN(CC)CCOC(=O)c1cccc(Br)c1 | 0 | 0 | 0 | 0 | 0
COC(=O)C1=C(C(=O)OC)N2C=CC=CC2(C)C(C(=O)OC)=C1C(=O)OC (stereo unspecified) | 0 | 32.3 | 0 | 0 | 0
c1ccc2c(c1)Nc1cc3ccccc3cc1O2 | ? | - | 91 | - | -
COc1ccc(C(=O)[C@H]2[C@H]3C(=O)N(c4ccccc4)C(=O)[C@H]3C3C=CC=NN32)cc1 (stereo partly specified) | 0 | 43 | 0 | 0 | 0
COC(=O)CN1C(=O)COc2ccc(Cl)cc21 | 0 | 0 | 0 | 0 | 0
CCCCn1c(SCC(=O)c2cc(OC)ccc2OC)nc2cc(S(N)(=O)=O)ccc21 | 0 | 0 | 0 | 0 | 0
CN(C)Cc1csc(NC(=O)Nc2ccccc2Cc2ccccc2)n1 | 0 | - | 0 | - | -
COC(=O)c1sccc1S(=O)(=O)N(CC(=O)Nc1c(C)cccc1C)c1ccc(C)c(C)c1 | - | - | - | 0 | -
O=C1N[C@@H](Cc2ccccc2)C(=O)N2CCCC12 (stereo partly specified) | 0 | - | 0 | - | -
COc1ccc(CCNS(=O)(=O)c2ccc(C3CNC(=O)C3)cc2)cc1OC (stereo unspecified) | 0 | - | 0 | - | -
O=C1c2oc3ccccc3c(=O)c2C(c2ccccc2F)N1Cc1ccc2c(c1)OCO2 (stereo unspecified) | - | - | - | 0 | 0
COC(=O)c1c(C(=O)OC)c2cc(C(=O)c3ccccc3)ccn2c1Cl | 0 | 0 | 0 | 47.2 | 0
SMILES | D2 ag-1 | D2 antagonist | D2 PAM-1 | D2 PAM-2 | D2 ag-2
O=C(O)CCCNC(=O)/C=C/c1ccco1 | 0 | 0 | 0 | 0 | 0
Cc1c(NC(=O)c2cccnc2Cl)c(=O)n(-c2ccccc2)n1C | 0 | 36 | 0 | 0 | 0
C/C(CCc1ccccc1)=N\NC(=S)NCCc1ccccc1 | 0 | 0 | 0 | 30.8 | 0
CCCCCCCNC(=O)COc1ccc2c(c1)C(=O)CC(C)(C)O2 | 0 | 0 | 0 | 0 | 0
COc1ccc(C(=O)NCCC2=CCCCC2)cc1 | 0 | 0 | 0 | 0 | 0
CCOC(=O)C1(C)C(=O)CC2c3nc4ccccc4cc3CN2C1=O (stereo unspecified) | 0 | - | 0 | - | -
CN=c1scc(-c2ccccc2F)n1/N=C/c1ccc[nH]1 | 0 | 0 | 0 | 0 | 0
COc1cc(NC(=O)CSc2nc(C)c(C)c(C)n2)cc(OC)c1 | 0 | 48 | 0 | 0 | 0
CSc1ccc(/C=C/C(=O)OCC(=O)c2ccc[nH]2)cc1 | 0 | 50 | 0 | 0 | 0
COc1ccc(C(=O)c2ccc(OC)c3cccc(O)c23)cc1OC | 0 | 0 | 73 | 0 | 0
c1ccc(OCCNc2nc(NCC3CC3)nc3cc(-c4ccccc4)sc23)cc1 | 44 | - | 0 | - | -
COc1ccc(C2=NN(C(=O)CSc3ncccn3)C(c3ccc(OC)cc3)C2)cc1 (stereo unspecified) | 0 | 0 | 0 | 0 | 0
CCN(Cc1ccccc1)Cc1ccc(OCc2ccccc2)cc1 | 0 | 31.1 | 0 | 0 | 0
CN(C)CCNC(=O)CN1C(=O)COc2ccc(C(C)(C)C)cc21 | 0 | 36 | 0 | 0 | 0
Clc1c(Cl)c(Cl)c2n[nH]nc2c1Cl | 0 | 38 | 0 | 0 | 0
Cc1c(NC(=O)CSCc2ccc(Br)cc2)c(=O)n(-c2ccccc2)n1C | 0 | 42.4 | 0 | 0 | 0
CCc1ccc(NC(=O)C2CCCN(S(=O)(=O)c3ccc4c(c3)oc(=O)n4C)C2)cc1 (stereo unspecified) | - | - | - | 0 | 0
O=C(NC1CC2CCCC(C1)N2Cc1cccs1)c1ccc([N+](=O)[O-])cc1 (stereo unspecified) | - | 57 | - | 0 | 0
Cc1ccccc1C(=O)NC1CC2CCC(C1)N2Cc1ccccc1 (stereo unspecified) | 0 | 72 | 0 | 0 | 0
CCCc1cc(C(N)=O)c(NC(=O)c2ccoc2C)s1 | 0 | 31 | 0 | - | 0
CC(=O)c1c(C)nc2nc(-c3ccccc3)nn2c1C | - | - | - | 0 | 0
O=S(=O)(Nc1cccc(S(=O)(=O)N2CCCC2)c1)c1cccc(Br)c1 | 0 | 0 | 0 | 0 | 0
CCc1sc(C(=O)Nc2cc(Cl)ccc2N2CCCCC2)cc1C | 0 | 0 | 0 | 0 | 0
O=C(CCN1CCC(c2ccccc2)C1)c1ccccc1 (stereo unspecified) | 0 | - | 0 | - | -
COc1ccc(CN2CCCC(N3CCN(c4cccc(Cl)c4)CC3)C2)cc1OC (stereo unspecified) | 0 | 0 | 0 | 0 | 38
SMILES | D2 ag-1 | D2 antagonist | D2 PAM-1 | D2 PAM-2 | D2 ag-2
COc1ccc(C)cc1-n1nnnc1SC(C)C(=O)NC1CCCC1 (stereo unspecified) | 0 | - | 0 | - | -
CCOC(=O)c1sc(C)c2c(=O)n(Cc3ccc(Cl)cc3)c(C)nc12 | 0 | 37.7 | 0 | 0 | 0
COc1cc(C)nc(NCc2ccccc2)n1 | 0 | 0 | 0 | 0 | 0
COc1cccc2sc(N(CCN(C)C)C(=O)/C=C/c3cccs3)nc12 | 0 | 0 | 0 | 0 | 0
Cc1ccccc1C(=O)N(Cc1nc(-c2ccc(Cl)cc2)no1)C(C)C | - | - | - | 0 | 0
c1ccc(-c2ccccc2OCCCCN2CCCCC2)cc1 | 0 | 75 | 0 | 0 | 0
Cc1cc(C)cc(OCC(=O)N2CCC(c3nc4ccccc4o3)CC2)c1 | - | - | - | 0 | 0
O=C1C(O)CCN1Cc1ccccc1 (stereo unspecified) | 0 | - | 0 | - | -
N#Cc1cccc(N=Cc2c(O)ccc3ccccc23)c1 | 0 | 0 | ? | 0 | 0
